Laboratory results: PubChem BioAssay (NCATS)
“And” between values parts separate entries of the source, which are not always exact repeats. Identical values can stand only once. Inconclusive results are not listed. The source made the active and inactive calls. The call rests on the fitted dose curve; in most records, active means well fitted curve in the direction sought with a large enough effect; inconclusive means small, poorly fitted or top-dose-only effect, or another doubt; inactive means no such curve, though single readings can be large; an effect the other way counts as inactive or inconclusive.

Key:
[1] = BET inhibitor-based combinations targeting novel dependencies in MECOM-rearranged (r) AML: SET-2 cell line (AID 2202231); conditions: SET-2 AML cells viability, CellTiter-Glo luminescence, 48 h; viability: stronger effect = lower value, concentration not given here; further: nearly all actives have a fitted effect of over 35% in size;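 on viability: plate controls were DMSO treated cells for no effect and wells without cells for full effect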
How it was run: (§1)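 Cells were plated at 500 per well and exposed to an 11-point dose series of each drug for 48 hr. Viability was measured by CellTiter-Glo luminescence, normalized to DMSO and empty-well controls, and summarized as AUC and per-cell-line Z-AUC.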

[2] = BET inhibitor-based combinations targeting novel dependencies in MECOM-rearranged (r) AML: OCI-AML3 cell line (AID 2202232); conditions: Potency: OCI-AML3 viability; further: nearly all actives have a fitted effect of over 35% in size;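 on viability (% of control): series mostly up to about 46 µM; plate controls were DMSO vehicle wells for no effect and wells without cells for full effect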
How it was run: as §1

[3] = BET inhibitor-based combinations targeting novel dependencies in MECOM-rearranged (r) AML: MV-4-11 cell line (AID 2202233); further: nearly all actives have a fitted effect of over 45% in size;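 on viability, % of control: plate controls were DMSO for no effect and blank wells for full effect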
How it was run: (§2)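 Activity is given as area under the curve and as Z-AUC, mean-centred within each cell line. It comes from 11-point dose curves normalized to DMSO and empty wells. CellTiter-Glo luminescence was read after 48 hr drug exposure of 500 cells/well.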

[4] = BET inhibitor-based combinations targeting novel dependencies in MECOM-rearranged (r) AML: HNT-34 cell line (AID 2202234); further: nearly all actives have a fitted effect of over 35% in size;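 on viability (% of control): plate controls were vehicle wells for no effect and cell-free wells for full effect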
How it was run: as §2

[5] = BET inhibitor-based combinations targeting novel dependencies in MECOM-rearranged (r) AML: UCSD-AML1 cell line (AID 2202235); further: nearly all actives have a fitted effect of over 40% in size;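 on viability (% of control): series mostly up to about 46 µM; plate controls were DMSO vehicle wells for no effect and blank wells for full effect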
How it was run: as §2

[6] = BET inhibitor-based combinations targeting novel dependencies in MECOM-rearranged (r) AML: AML-191 cell line (AID 2202236; further: nearly all actives have a fitted effect of over 35% in size;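 on viability (% of control): plate controls were vehicle wells for no effect and wells without cells for full effect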)
How it was run: as §1

[7] = BET inhibitor-based combinations targeting novel dependencies in MECOM-rearranged (r) AML: AML-194 cell line (AID 2202237; further: nearly all actives have a fitted effect of over 40% in size;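 on viability (% of control): plate controls were vehicle wells for no effect and wells without cells for full effect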)
How it was run: as §1
Potency means the concentration at half of the fitted maximal effect.

CC(C)(O)CS(=O)(=O)Nc1ccc2c(c1)CCN(C(=O)COc1cccnc1)C2
inactive: viability [1] 108% | Potency [7]
active: Potency [2] 0.0235 µM | Potency [3] 0.105 µM | Potency [4] 0.0661 µM | Potency [5] 0.332 µM | Potency [6] 0.0661 µM

C[C@@]12C(=O)OC(=O)[C@]1(C)[C@H]1CC[C@@H]2O1
active: Potency [1] 4.17 µM | Potency [2] 3.72 µM | Potency [3] 3.32 µM | Potency [4] 2.95 µM | Potency [5] 7.42 µM | Potency [6] 2.95 µM | Potency [7] 2.63 µM

Cc1ccc(C)c(OCCCC(C)(C)C(=O)O)c1
inactive: viability [1] 116% | Potency [2] | Potency [3] | Potency [4] | Potency [5] | Potency [6] | Potency [7]

O=C(O)CCNc1cc(N2CCc3ccccc3CC2)nc(-c2cccnc2)n1
inactive: viability [1] 116% | Potency [3] | Potency [4] | Potency [5] | Potency [6] | Potency [7]
active: Potency [2] 9.34 µM

CCC[C@H](NC(=O)/C(C#N)=C/c1cccc(Br)n1)c1ccccc1
active: Potency [1] 4.17 µM | Potency [2] 3.32 µM | Potency [3] 2.95 µM | Potency [4] 2.95 µM | Potency [5] 3.32 µM | Potency [6] 3.72 µM | Potency [7] 7.42 µM

CN(C)N=Nc1nc[nH]c1C(N)=O
active: Potency [1] 16.6 µM | Potency [3] 9.34 µM | Potency [6] 14.8 µM
inactive: Potency [2] | Potency [4] | Potency [5] | Potency [7]

CN(CCOc1ccc(C[C@H](Nc2ccccc2C(=O)c2ccccc2)C(=O)O)cc1)c1ccccn1
inactive: viability [1] 94.3% and 95.3% | Potency [2] | Potency [3] | Potency [4] | Potency [5] | Potency [6] | Potency [7]

COc1ccc2c(c1)CC[C@@H]1[C@@H]2CC[C@]2(C)[C@@H](NCCCCCCN3C(=O)C=CC3=O)CC[C@@H]12
inactive: viability [1] 113% | Potency [2] | Potency [3] | Potency [4] | Potency [5] | Potency [6] | Potency [7]

CC[C@@]1(O)C[C@H](O[C@H]2C[C@H](N(C)C)[C@H](O[C@H]3C[C@H](O)[C@H](O[C@H]4CCC(=O)[C@H](C)O4)[C@H](C)O3)[C@H](C)O2)c2c(cc3c(c2O)C(=O)c2c(O)cccc2C3=O)[C@@H]1C(=O)OC
active: Potency [1] 3.72 µM | Potency [2] 3.32 µM | Potency [3] 0.742 µM | Potency [4] 3.32 µM | Potency [5] 2.35 µM | Potency [6] 2.95 µM | Potency [7] 3.72 µM

CCC(=O)NCC[C@@H]1CCc2ccc3c(c21)CCO3
inactive: viability [1] 114% | Potency [2] | Potency [3] | Potency [4] | Potency [5] | Potency [6] | Potency [7]

CC(C)C(N)C(=O)OCC(CO)OCn1cnc2c(=O)[nH]c(N)nc21 (centres undefined)
inactive: viability [1] 87% | Potency [2] | Potency [3] | Potency [4] | Potency [5] | Potency [6] | Potency [7]

COc1cc2c(cc1OC)CN(CCc1ccc(-n3nnc(-c4cc(OC)c(OC)cc4NC(=O)c4cc(=O)c5ccccc5o4)n3)cc1)CC2
inactive: viability [1] 116% | viability (% of control) [2] 94.2% [at 0.315 µM] | viability, % of control [3] 93.2% [at 0.315 µM] | viability (% of control) [4] 93.8% [at 0.315 µM] | viability (% of control) [5] 106% [at 0.315 µM] | viability (% of control) [6] 99.1% [at 0.315 µM] | viability (% of control) [7] 95.7% [at 0.315 µM]

CNC1CCCN(c2c(F)cc3c(=O)c(C(=O)O)cn(C4CC4)c3c2OC)C1 (centres undefined)
inactive: viability [1] 112% | Potency [2] | Potency [3] | Potency [4] | Potency [5] | Potency [6] | Potency [7]

CCCCCCCOc1ccc(CCC(N)(CO)CO)cc1C(F)(F)F
active: Potency [1] 18.6 µM | Potency [2] 16.6 µM | Potency [3] 14.8 µM | Potency [4] 14.8 µM | Potency [5] 10.5 µM | Potency [6] 18.6 µM | Potency [7] 14.8 µM

COCc1c(-c2ccc(NC(=O)Nc3cc(C(F)(F)F)ccc3F)c(F)c2)c2c(N)ncnn2c1CN1CCOCC1
active: Potency [1] 6.61 µM | Potency [2] 10.5 µM | Potency [3] 0.0263 µM | Potency [4] 2.35 µM | Potency [5] 6.61 µM | Potency [6] 5.9 µM | Potency [7] 5.9 µM

CC(=NNC(=O)c1cccc(S(=O)(=O)N2CCOCC2)c1)c1cc(Cl)ccc1O
active: Potency [1] 6.61 µM | Potency [2] 5.25 µM | Potency [3] 7.42 µM | Potency [4] 2.63 µM | Potency [5] 5.25 µM | Potency [6] 2.09 µM | Potency [7] 4.68 µM

NC(CC1c2ccccc2Oc2ccccc21)(C(=O)O)C1CC1C(=O)O (centres undefined)
inactive: viability [1] 118% | Potency [2] | Potency [3] | Potency [4] | Potency [5] | Potency [6] | Potency [7]
